# Columns and labels:
# Experiment in all cases: DAPPL (digital affinity profiling via proximity ligation, sequencing); 10 mM Tris-HCl pH 7.5, 50 mM NaCl, 1 mM DTT, 4% glycerol, room temperature, 30 min; GST-TFs on glutathione beads, 16-mer random dsDNA library, 0.1% formaldehyde crosslink after washing; high values mean tight binding
# Details in all cases: protein: recombinant; tags: N-terminal GST; dsDNA, one strand shown
# SPI1 = SPI1 (Homo sapiens, UniProt P17947 1-270)
# In short: (§1)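 In yeast, human transcription factors were expressed with a GST fusion, then pulled down on glutathione beads and given DNA barcodes. Pooled with a tag-only sample, they were exposed to 200 nmole of a 16-mer random double-stranded DNA library (Tris/NaCl/DTT/glycerol buffer, room temperature, 30 min), washed, crosslinked with 0.1% formaldehyde, proximity-ligated using BsaI/T4 ligase for 1 h at 37 °C, PCR-amplified and read on an Illumina NextSeq500. Each hexamer's frequency of reads for a factor, divided by the matching frequency for the tag-only sample, gives the binding signal.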
# ETV3L = biological target: T1, ETV3L (Homo sapiens, UniProt Q6ZN32 1-361)
# T1 sequence: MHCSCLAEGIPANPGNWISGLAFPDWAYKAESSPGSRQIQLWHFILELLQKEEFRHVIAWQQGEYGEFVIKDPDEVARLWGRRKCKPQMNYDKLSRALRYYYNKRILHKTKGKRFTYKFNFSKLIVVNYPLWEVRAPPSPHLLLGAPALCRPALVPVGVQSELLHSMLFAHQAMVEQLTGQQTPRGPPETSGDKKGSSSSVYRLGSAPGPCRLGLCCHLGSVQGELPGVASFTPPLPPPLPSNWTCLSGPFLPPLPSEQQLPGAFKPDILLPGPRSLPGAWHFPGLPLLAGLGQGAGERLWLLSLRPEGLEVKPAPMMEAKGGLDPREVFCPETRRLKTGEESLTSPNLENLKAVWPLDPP
# In short: as §1
# FEV = biological target: T2, FEV (Homo sapiens, UniProt Q99581 1-238)
# T2 sequence: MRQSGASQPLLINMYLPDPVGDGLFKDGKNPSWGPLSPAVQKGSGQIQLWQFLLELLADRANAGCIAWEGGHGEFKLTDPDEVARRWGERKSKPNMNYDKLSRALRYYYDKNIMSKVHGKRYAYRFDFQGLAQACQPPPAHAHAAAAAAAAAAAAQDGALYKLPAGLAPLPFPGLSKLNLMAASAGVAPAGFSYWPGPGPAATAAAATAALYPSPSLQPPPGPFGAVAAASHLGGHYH
# In short: as §1
# ETS2 = biological target: T3, ETS2 (Homo sapiens, UniProt P15036 1-469)
# T3 sequence: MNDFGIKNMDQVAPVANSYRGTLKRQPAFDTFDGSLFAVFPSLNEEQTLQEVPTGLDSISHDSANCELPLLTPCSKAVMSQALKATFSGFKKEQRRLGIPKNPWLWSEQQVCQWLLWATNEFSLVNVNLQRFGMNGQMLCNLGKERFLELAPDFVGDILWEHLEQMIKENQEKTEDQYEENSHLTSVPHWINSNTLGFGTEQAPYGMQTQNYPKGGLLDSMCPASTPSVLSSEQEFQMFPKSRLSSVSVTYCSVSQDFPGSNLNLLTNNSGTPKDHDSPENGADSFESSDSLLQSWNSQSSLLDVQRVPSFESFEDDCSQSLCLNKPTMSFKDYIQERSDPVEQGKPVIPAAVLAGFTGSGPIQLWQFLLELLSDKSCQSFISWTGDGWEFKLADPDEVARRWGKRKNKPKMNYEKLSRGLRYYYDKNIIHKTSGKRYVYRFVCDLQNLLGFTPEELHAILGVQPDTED
# In short: as §1
# SPDEF = biological target: T4, SPDEF (Homo sapiens, UniProt O95238 1-335)
# T4 sequence: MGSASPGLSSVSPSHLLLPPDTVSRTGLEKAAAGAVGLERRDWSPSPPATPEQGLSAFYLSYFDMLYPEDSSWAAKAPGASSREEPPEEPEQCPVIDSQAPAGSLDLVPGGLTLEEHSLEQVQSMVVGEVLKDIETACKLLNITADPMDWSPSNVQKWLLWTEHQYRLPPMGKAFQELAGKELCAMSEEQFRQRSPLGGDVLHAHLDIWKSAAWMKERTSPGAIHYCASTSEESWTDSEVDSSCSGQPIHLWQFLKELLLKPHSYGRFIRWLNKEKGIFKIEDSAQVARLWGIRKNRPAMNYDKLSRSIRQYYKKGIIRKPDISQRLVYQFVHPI
# In short: as §1
# ETV3 = biological target: T5, ETV3 (Homo sapiens, UniProt P41162-2 1-143)
# T5 sequence: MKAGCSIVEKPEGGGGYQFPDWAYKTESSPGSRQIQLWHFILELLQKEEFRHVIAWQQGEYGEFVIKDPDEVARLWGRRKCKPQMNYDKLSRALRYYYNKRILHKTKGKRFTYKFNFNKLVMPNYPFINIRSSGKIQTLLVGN
# In short: as §1
# ERG = biological target: T6, ERG (Homo sapiens, UniProt P11308 1-479)
# T6 sequence: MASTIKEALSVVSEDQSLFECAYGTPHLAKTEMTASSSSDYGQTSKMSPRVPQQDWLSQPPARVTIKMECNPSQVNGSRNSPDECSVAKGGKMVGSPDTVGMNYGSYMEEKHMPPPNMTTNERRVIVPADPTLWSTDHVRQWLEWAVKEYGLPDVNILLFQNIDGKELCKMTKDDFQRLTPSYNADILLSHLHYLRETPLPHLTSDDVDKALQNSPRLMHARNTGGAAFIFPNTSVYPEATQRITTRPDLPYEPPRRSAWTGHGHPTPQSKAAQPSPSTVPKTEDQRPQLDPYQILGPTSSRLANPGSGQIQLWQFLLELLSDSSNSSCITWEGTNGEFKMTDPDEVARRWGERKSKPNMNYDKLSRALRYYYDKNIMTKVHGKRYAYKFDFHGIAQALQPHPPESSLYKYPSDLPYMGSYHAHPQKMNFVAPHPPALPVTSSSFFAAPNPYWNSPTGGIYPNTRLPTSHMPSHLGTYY
# In short: as §1
# SPIB = SPIB (Homo sapiens, UniProt Q01892 1-262)
# In short: as §1
# ETV1 = ETV1 (Homo sapiens, UniProt P50549 1-477)
# In short: as §1
# ELF1 = ELF1 (Homo sapiens, UniProt P32519 1-619)
# In short: as §1
# ETV6 = ETV6 (Homo sapiens, UniProt P41212 1-452)
# In short: as §1
# Sequence of SPIB (Q01892 whole entry): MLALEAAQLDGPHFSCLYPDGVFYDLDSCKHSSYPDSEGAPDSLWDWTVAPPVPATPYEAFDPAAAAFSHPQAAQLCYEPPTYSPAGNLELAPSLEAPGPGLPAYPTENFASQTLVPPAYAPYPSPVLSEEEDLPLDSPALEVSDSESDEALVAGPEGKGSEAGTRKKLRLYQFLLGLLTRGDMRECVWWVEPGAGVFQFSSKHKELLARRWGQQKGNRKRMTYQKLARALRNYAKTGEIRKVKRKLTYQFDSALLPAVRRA
# Sequence of ETV6 (P41212 whole entry): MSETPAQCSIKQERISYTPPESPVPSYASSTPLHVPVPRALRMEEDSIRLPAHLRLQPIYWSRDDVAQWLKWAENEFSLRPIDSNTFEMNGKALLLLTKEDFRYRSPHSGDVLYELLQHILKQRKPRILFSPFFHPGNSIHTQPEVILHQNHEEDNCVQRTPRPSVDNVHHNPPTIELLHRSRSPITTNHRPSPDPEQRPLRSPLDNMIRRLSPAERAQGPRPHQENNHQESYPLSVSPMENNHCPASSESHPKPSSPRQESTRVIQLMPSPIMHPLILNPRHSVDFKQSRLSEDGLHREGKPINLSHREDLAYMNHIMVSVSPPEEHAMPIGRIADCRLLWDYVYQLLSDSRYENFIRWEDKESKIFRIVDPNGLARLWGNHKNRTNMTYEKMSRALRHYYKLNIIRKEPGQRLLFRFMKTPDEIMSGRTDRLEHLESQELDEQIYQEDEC
# Sequence of ELF1 (P32519 whole entry): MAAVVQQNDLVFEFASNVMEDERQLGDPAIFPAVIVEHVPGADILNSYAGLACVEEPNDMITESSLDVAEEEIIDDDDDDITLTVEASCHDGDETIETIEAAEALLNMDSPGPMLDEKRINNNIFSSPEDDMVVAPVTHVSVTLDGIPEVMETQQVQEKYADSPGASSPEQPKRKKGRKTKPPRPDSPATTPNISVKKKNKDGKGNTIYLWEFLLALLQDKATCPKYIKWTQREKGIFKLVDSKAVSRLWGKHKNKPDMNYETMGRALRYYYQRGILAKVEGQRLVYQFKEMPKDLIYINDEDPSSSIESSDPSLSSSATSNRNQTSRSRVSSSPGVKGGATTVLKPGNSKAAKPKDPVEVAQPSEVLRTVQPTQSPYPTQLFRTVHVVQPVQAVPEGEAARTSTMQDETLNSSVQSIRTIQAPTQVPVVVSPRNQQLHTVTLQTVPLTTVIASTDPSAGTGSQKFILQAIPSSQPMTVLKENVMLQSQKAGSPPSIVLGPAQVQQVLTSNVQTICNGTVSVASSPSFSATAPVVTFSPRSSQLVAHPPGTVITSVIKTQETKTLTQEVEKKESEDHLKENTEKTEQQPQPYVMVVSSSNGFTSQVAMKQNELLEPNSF
# Sequence of ETV1 (P50549 whole entry): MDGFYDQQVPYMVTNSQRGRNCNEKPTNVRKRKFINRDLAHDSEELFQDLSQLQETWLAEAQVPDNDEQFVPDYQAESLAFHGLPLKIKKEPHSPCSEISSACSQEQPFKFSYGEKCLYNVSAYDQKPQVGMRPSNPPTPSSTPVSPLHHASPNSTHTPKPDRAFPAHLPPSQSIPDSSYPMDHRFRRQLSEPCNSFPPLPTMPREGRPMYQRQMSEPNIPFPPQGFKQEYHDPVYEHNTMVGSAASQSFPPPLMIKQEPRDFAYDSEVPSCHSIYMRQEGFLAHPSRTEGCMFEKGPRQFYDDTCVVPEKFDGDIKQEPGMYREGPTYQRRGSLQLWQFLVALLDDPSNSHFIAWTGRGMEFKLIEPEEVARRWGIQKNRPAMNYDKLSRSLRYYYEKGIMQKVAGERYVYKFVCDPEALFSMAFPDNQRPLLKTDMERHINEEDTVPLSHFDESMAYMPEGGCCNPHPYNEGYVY
sequence,measurement,setting,value
AGTTTA,binding signal,SPI1,"1.01 fold enrichment (6-mer frequency, TF over GST control)"
same,binding signal,ETV3L,"1.09 fold enrichment (6-mer frequency, TF over GST control)"
AGCCCA,binding signal,FEV,"1.01 fold enrichment (6-mer frequency, TF over GST control)"
CCTAGT,binding signal,ETS2,"1.06 fold enrichment (6-mer frequency, TF over GST control)"
CCGTTA,binding signal,SPDEF,"1.04 fold enrichment (6-mer frequency, TF over GST control)"
CGGCAC,binding signal,SPDEF,"1.02 fold enrichment (6-mer frequency, TF over GST control)"
same,binding signal,ETV3,"1.03 fold enrichment (6-mer frequency, TF over GST control)"
GCGGCT,binding signal,ETV3,"1 fold enrichment (6-mer frequency, TF over GST control)"
AGGATA,binding signal,ERG,"1.06 fold enrichment (6-mer frequency, TF over GST control)"
same,binding signal,FEV,"1.01 fold enrichment (6-mer frequency, TF over GST control)"
GGATGA,binding signal,ERG,"1.01 fold enrichment (6-mer frequency, TF over GST control)"
same,binding signal,SPIB,"1.06 fold enrichment (6-mer frequency, TF over GST control)"
same,binding signal,ETV1,"1.05 fold enrichment (6-mer frequency, TF over GST control)"
same,binding signal,ETS2,"1.1 fold enrichment (6-mer frequency, TF over GST control)"
TGTCGC,binding signal,ELF1,"1.04 fold enrichment (6-mer frequency, TF over GST control)"
same,binding signal,FEV,"1.02 fold enrichment (6-mer frequency, TF over GST control)"
same,binding signal,ETV6,"1.01 fold enrichment (6-mer frequency, TF over GST control)"
CCAAAG,binding signal,SPIB,"1.01 fold enrichment (6-mer frequency, TF over GST control)"
TGACAG,binding signal,ETV3L,"1 fold enrichment (6-mer frequency, TF over GST control)"
CGCGGA,binding signal,ETS2,"1 fold enrichment (6-mer frequency, TF over GST control)"
AGTACG,binding signal,ETV6,"1.03 fold enrichment (6-mer frequency, TF over GST control)"

# — PMC7862700, “An all-to-all approach to the identification of sequence-specific readers for epigenetic DNA modifications on cytosine”
